Drawing on PubChem BioAssay AID2014 (Sanford-Burnham Center for Chemical Genomics, 2009), this text covers inhibition for 48 compounds.

The target of this test is Polyadenylate-binding protein 1 (Homo sapiens) (UniProt P11940). Nature of the test: blockers of PABP interaction with poly(A) – biochemical, fluorescence polarization, uHTS, primary screen (AID 2014).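 Note: calls also rest on retests at 20 µM and on dose response follow-up.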 The following applies: PABP-poly(A) RNA binding, stronger effect = higher value. (In general: Polarisation of emitted light reports the rotation of a fluorescent probe.)

Each structure is given as a SMILES string. Among all 290,000 compounds or so, about 3,000 (1%) were called active. The rule behind the calls is not given here. The entries come from a sample that favours actives as a whole.

Chain of Polyadenylate-binding protein 1 (Homo sapiens) (P11940 whole entry, looked up): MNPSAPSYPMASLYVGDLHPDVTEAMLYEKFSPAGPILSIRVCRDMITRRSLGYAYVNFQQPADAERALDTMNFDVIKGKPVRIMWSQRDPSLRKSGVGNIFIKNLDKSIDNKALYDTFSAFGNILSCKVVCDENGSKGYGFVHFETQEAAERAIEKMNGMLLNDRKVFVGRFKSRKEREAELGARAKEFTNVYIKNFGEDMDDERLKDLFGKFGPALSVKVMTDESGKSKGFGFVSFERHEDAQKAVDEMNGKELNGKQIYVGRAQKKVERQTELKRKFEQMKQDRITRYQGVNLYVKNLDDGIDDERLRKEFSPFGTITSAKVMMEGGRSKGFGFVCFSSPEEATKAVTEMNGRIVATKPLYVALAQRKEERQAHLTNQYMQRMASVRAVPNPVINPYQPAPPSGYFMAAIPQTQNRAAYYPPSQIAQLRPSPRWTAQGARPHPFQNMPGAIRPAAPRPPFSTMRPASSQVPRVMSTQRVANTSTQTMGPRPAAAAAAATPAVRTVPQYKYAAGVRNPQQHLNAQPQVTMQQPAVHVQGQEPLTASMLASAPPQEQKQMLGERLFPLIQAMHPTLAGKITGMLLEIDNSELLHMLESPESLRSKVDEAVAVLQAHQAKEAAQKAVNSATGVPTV

`Cc1ccccc1NC(=O)CN1C(=O)N/C(=C\c2cccn2-c2cccc(C(=O)O)c2)C1=O`: the inhibition reads like this: (at 35 µM) 82.4% (inactive); (confirmation repeats, at 20 µM) 24.9%. Regarding `CC(C)(C)C(=O)CN1C2=NCCN2c2ccccc21`, the inhibition (at 35 µM) was -8.1% (inactive).

As to `Cc1cccc(NC(=O)CCn2c(=O)oc3ccccc32)c1`, the inhibition (at 35 µM) is 1% (inactive). For `COC(=O)c1ccc(N2CCOCC2)c(NC(=O)c2ccc3c(c2)OCCO3)c1`, the inhibition (at 35 µM) was 4.7% (inactive).

Turning to `Cn1cc(CNC(=O)c2ccc(OC3CCN(Cc4ccccn4)CC3)cc2)cn1`, the inhibition (at 35 µM) was 9.6% (inactive). For `CCCCC1=CC2=CC(=O)C(C)(OC(=O)CC)C(=O)C2=CN1CCCOC(C)C` (stereo unspecified), the inhibition was 34.8% (active) (at 35 µM) and 51.1% (confirmation repeats, at 20 µM). Regarding `C/C(=N\NC(=O)COc1ccc(C)cc1[N+](=O)[O-])c1ccc2c(c1)OCCO2`, where the note is “at 35 µM”, the inhibition is 3.8% (inactive). With `COc1ccccc1N(CC(=O)NC1CCCC1)C(=O)C1(C)CC(=O)N=C2C=CC(C)=CN21` (stereo unspecified), where the note is “at 35 µM”, the inhibition was 4.1% (inactive). Still for that read-out and setting: to `O=C1CCN(CCc2ccccc2)CCN1CCOc1ccccc1` belongs 7.2% (inactive). Same read-out and setting: for `O=C(Cc1ccccc1)n1nc(-c2ccccc2)nc1NCc1ccco1` the value was -0.2% (inactive).

As to `C[N+](C)(C)CCNC(=O)c1cc[n+](Cc2ccccc2)c(/C=N/O)c1`, the inhibition is, setting by setting: (at 35 µM) 54.2% (active); (confirmation repeats, at 20 µM) 73.1%.

On to `Cc1ccc(C)c(C(C)NC(=O)C2CCCO2)c1` (stereo unspecified), for which the inhibition (at 35 µM) is 102% (active). Consider `COc1ccc(-n2ncc3c2CC(C)(C)CC3NC(=O)CCc2c(C)noc2C)cc1` (stereo unspecified), for which the inhibition (at 35 µM) was 9.7% (inactive). With `NC(=O)c1c(Nc2nc3c(F)cccc3s2)sc2c1CCCC2`, the inhibition (at 35 µM) is -15.3% (active) and the inhibition (confirmation repeats, at 20 µM) was 73.7%. With `O=C(CN(c1ccc2c(c1)OCCO2)S(=O)(=O)c1ccccc1)Nc1ccc2c(c1)OCO2`, the inhibition (at 35 µM) is -3.5% (inactive).

As to `Cn1c(=O)n(Cc2ccco2)c(=N)c2c3c(sc21)CCCC3`, under “at 35 µM”, the inhibition is 8.4% (inactive).

With `COc1ccc(CN2CCCC(CNC(=O)c3ccc(F)cc3)C2)cc1OC` (stereo unspecified), the inhibition is 79.6% (active) (at 35 µM) and 74.7% (confirmation repeats, at 20 µM). For `Cc1ccc(-n2c(C)cc(/C=N/Nc3ccc([N+](=O)[O-])cn3)c2C)c(C)c1`, the inhibition (at 35 µM) was 10.5% (inactive). For `O=C1CCCC2=C1C(c1cccs1)CC(=O)N2c1ccc(F)cc1` (stereo unspecified), the inhibition (at 35 µM) is -1.2% (inactive). With `O=C(NCc1ccccn1)c1ccc2nc(-c3ccco3)c(-c3ccco3)nc2c1`, the inhibition (at 35 µM) is 77.7% (active). As to `O=C(NCCCc1ccccc1)C1CCC(=O)N(CCc2ccc(Cl)cc2)C1` (stereo unspecified), under “at 35 µM”, the inhibition is 2.3% (inactive). On the same count and under the same terms, for `CCC1S/C(=N/N=C/c2ccco2)NC1=O` (stereo unspecified) the value was -11% (inactive). With `COc1ccc(C(=O)NCCNc2ccc([N+](=O)[O-])cn2)cc1`, the inhibition (at 35 µM) is -2.9% (inactive). Regarding `CCCS(=O)(=O)N1CCN=C1SCc1cccc(F)c1`, under “at 35 µM”, the inhibition is -1.7% (inactive). With `O=C1CCNCCN1[C@H](CO)Cc1ccccc1`, the inhibition (at 35 µM) was -8.7% (inactive). In the case of `CC1(C)Oc2ccc3ccc(=O)oc3c2/C(=C/NCCO)C1=O`, the inhibition (at 35 µM) is 51.8% (active).

For the compound `O=C(N/C(=C\c1ccc([N+](=O)[O-])cc1)C(=O)N1CCCCC1)c1ccco1`, under “at 35 µM”, the inhibition was 4.9% (inactive). For `C=CCn1c(SCc2ccccc2)nc2c1c(=O)[nH]c(=O)n2C`, the inhibition (at 35 µM) is -1.9% (inactive).

Regarding `COc1ccc(C(=O)NC(C)c2nccs2)cc1OC1CCN(C(C)C)CC1` (stereo unspecified), where the note is “at 35 µM”, the inhibition was 1.2% (inactive). Regarding `COc1cc(C(F)(F)F)c(C(=O)N(C)c2ccc(Cl)cc2)cn1`, under “at 35 µM”, the inhibition is -5.6% (inactive).

In the case of `Cc1cccc(N2CCN(C(C)C(=O)N3CCc4ccccc43)CC2)c1C` (stereo unspecified), the inhibition (at 35 µM) is -1.2% (inactive). As for `Cc1cc(/C=C2/C(=N)N3C(=NC2=O)SN=C3S(C)(=O)=O)c(C)n1-c1ccccc1`, the inhibition (at 35 µM) is -5.5% (inactive) and the inhibition (confirmation repeats, at 20 µM) stood at 11.8%.

For the compound `COc1ccc(OC)c(Nc2nc(-c3ccc(O)c(O)c3)cs2)c1`, the inhibition (at 35 µM) is 88.7% (active). In the case of `O=C(CCN1CCCO1)N1CCCC(N2CCN(c3cccc(C(F)(F)F)c3)CC2)C1` (stereo unspecified), under “at 35 µM”, the inhibition is -17.5% (inactive). `S=C(NCc1ccco1)Nc1ccc2c(c1)OCCO2`: the inhibition (at 35 µM) was 76.8% (active) and the inhibition (confirmation repeats, at 20 µM) worked out at 58.4%. Regarding `Cc1cc(C)n(Cc2cnc(N3CCOCC3)s2)n1`, the inhibition is 55% (active) (at 35 µM) and 89.9% (confirmation repeats, at 20 µM).

With `COc1ccc(S(=O)(=O)Nc2ccc(F)cc2)c(C)c1C`, the inhibition (at 35 µM) is -4.6% (inactive). The same measure, in the same setting: to `Cc1cccnc1CC(C)NC(=O)c1cc(COc2cncc(Cl)c2)on1` (stereo unspecified) belongs -0.2% (inactive). On to `COCC(=O)N1CCc2ccc(NC(=O)c3ccccc3Cl)cc2C1`, for which the inhibition (at 35 µM) is 9.8% (inactive). Consider `Nc1ccc(C(=O)NCc2ccccc2)cc1`, for which the inhibition (at 35 µM) is 3.4% (inactive). On to `COc1cccc(C(=O)N/N=C(\C)c2cccc(NC(=O)c3ccc(F)cc3)c2)c1OC`, for which the inhibition (at 35 µM) was -0.8% (inactive). Consider `CC1CCCN(S(=O)(=O)c2ccc(-c3ccc(=O)[nH]n3)o2)C1` (stereo unspecified), for which the inhibition (at 35 µM) is 3.3% (inactive). The same measure, in the same setting: to `Cc1cc([N+](=O)[O-])ccc1NC(=O)C1CCCO1` (stereo unspecified) belongs -5.5% (inactive). Regarding `CC(=O)c1ccc(S(=O)(=O)Nc2ccc(C(=O)NCC(c3ccccc3)N(C)C)cc2)cc1` (stereo unspecified), the inhibition (at 35 µM) is 12.7% (inactive). In the case of `CNS(=O)(=O)c1cccc(C(=O)NCC2CCCCC2)c1`, for the setting “at 35 µM”, the inhibition is 1% (inactive). Take `Cc1cccc(Nc2nc(-c3ccccc3)cs2)n1`: the inhibition (at 35 µM) is 3.3% (inactive). Still for that read-out and setting: for `O=C(Nc1ccc(Br)cc1F)C1CC(=O)N(C2CCCCC2)C1` (stereo unspecified) the value was -1% (inactive).

In the case of `CCN(CC(=O)NCc1ccco1)S(=O)(=O)c1ccc(F)cc1`, the inhibition (at 35 µM) was -5.2% (inactive).

As usually defined, the inhibition is the change of the read-out against control, counted positive when it falls.
